Assay outcomes (PubChem BioAssay)
An excerpt weighted towards active compounds, which were near 14% of everything screened.
Sm TGR block – blocks Schistosoma mansoni thioredoxin glutathione reductase; purified TGR, DTNB reduction, TNB absorbance 405 nm; Potency, µM (doses to about 114 µM), inactives show top-dose activity change, negative = inhibition, hits mostly inhibitors; 3% of 360,000 active; AID 485364; Q962Y6; also: potency is read from the fitted curve at half-maximal effect; nearly all actives have a fitted effect of over 60% in size
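TGR 20 nM + NADPH 100 uM (dispensed conc.), cpd preinc 15 min RT; start with NADPH (500 uM addition) then DTNB (15 mM addition). Kinetic TNB absorbance, 405 nm filter. Four-parameter Hill fit across titration.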
Pf growth 48h – P. falciparum growth inhibition at 48 hours (one generation). P. falciparum luciferase growth in erythrocytes, 48 h. Potency, µM (highest dose often 28.7 µM), for the others: at the highest dose activity change, negative = inhibition, usual class: inhibitors. 5.9% of 310,000 active; also: potency is read from the fitted curve at half-maximal effect
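Read-out is firefly luciferase luminescence from an integrated reporter in P. falciparum, so falling signal marks reduced parasite growth. Infected erythrocytes were at 2% hematocrit and 0.1% parasitemia (final) in Albumax-supplemented RPMI 1640.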
Giardia FBPA inh – inhibitors of Giardia lamblia fructose-1,6-bisphosphate aldolase | A8B2U2 | purified Giardia FBPA | Potency, µM (series often up to 59.6 µM), inactives show at the top dose activity, negative = inhibition, most hits filed as inhibitors | 0.71% of 290,000 active | AID 2451; also: potency is read from the fitted curve at half-maximal effect; nearly all actives have a fitted effect of over 55% in size
Target sequence (A8B2U2 whole entry, looked up): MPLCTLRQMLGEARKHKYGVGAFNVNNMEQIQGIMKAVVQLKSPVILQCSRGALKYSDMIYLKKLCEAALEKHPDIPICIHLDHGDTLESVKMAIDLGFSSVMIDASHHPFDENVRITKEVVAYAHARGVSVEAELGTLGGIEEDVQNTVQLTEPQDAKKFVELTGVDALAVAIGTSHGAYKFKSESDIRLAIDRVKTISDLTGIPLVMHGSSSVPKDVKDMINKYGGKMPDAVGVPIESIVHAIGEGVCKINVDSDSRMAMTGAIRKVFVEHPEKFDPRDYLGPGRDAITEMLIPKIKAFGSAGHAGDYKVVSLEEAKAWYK
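Giardia FBPA (40 nM reagent) was preincubated 10 min at RT with compound (up to 57.5 uM final), then substrate plus GAPDH/TPI/NAD/arsenate coupling system with diaphorase/resazurin was added; resorufin fluorescence (525/598 nm) was read after 20 min.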
HCMV inh – human cytomegalovirus inhibition. HFF cells, HCMV-luciferase reporter, 72 h; active compounds read low. activity change, negative = inhibition, % at 57.5 µM. 4.5% of 410,000 active. AID 1259415; in the data active = activity change below about -60%; inconclusive = no clear call, values can overlap the other calls; inactive = above about -39%
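Two compound doses tested in HFFs infected with HCMV-luciferase, MOI 1 PFU/cell, 72 h at 37C. Lysate luminescence read with OneGlo; data normalized against buffer-only and 10uM Salinomycin inhibitor controls.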
Pf growth 96h – P. falciparum growth inhibition at 96 hour, primary screen for plastid delayed-death inhibitors; P. falciparum luciferase reporter growth, 96 h; Potency, µM (doses to about 28.7 µM), for the others: at the top dose activity change, negative = inhibition, usual class: inhibitors; 6.9% of 320,000 active; AID 504834; also: potency is read from the fitted curve at half-maximal effect
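Plates of compound plus infected erythrocytes (2% hematocrit, 0.05% parasitemia final) incubate 96 hours, 37 C, 5% CO2. Detection reagent added; reduced luminescence from the parasites' luciferase reporter flags inhibition.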
Active calls of the source: *; ? = inconclusive; · = no result shown; [ ] = remark or other dose. Unless noted, calls follow the shape of the dose curve; as a rule, active = well fitted curve in the direction sought with a large enough effect; inconclusive = small, poorly fitted or top-dose-only effect, or another doubt; inactive = no such curve, though single readings can be large; an effect the other way counts as inactive or inconclusive. % is scaled to controls: 0 for no effect and ±100 for the full control effect.

SMILES | Sm TGR block | Pf growth 48h | Giardia FBPA inh | HCMV inh | Pf growth 96h
CCC(C(=O)NCCCN1CC(C)CC(C)C1)n1nc(C)c2sc3ccccc3c2c1=O (centres undefined) | 3% | ? | · | -73* | ?
Cc1ccc(C2=NNC(=O)C(c3ccc(Cl)cc3)C2)cc1 (centres undefined) | 1% | -6% | -4% | -24 | ·
O=C(NCC1(c2ccccc2)CCCC1)C(=O)NCC1(c2ccccc2)CCCC1 | 40µM* | 0% | 2% | 20 | 4%
C/C=C/C(=O)C[C@H]1CC[C@@H](C)[C@@H](CCO)O1 | · | · | 1% | · | ·
Cc1ccc(C)c(CNc2ccc(S(=O)(=O)N3CCCCC3)cc2)c1 | -5% | 12µM* | · | ? | ?
CN(C)C(=O)CSc1ccc(S(=O)(=O)N2CCCC2)cn1 | 3% | ? | · | 4 | -1%
COC(=O)c1ccc(NC(=O)C(=O)N2CCN(C(=S)NCCc3ccccc3)CC2)cc1 | 8% | ? | -1% | ? | 406%
CN(C)c1cccc(C(=O)N2CCCC(C(=O)c3cc(F)ccc3F)C2)c1 (centres undefined) | 9% | ? | -3% | -2 | 30%
Cc1ccc(-n2[nH]c(C)c(C=Nc3cc(C)ccn3)c2=O)cc1 | 5% | 35% | -6% | -5 | 7.4µM*
COc1ccc(CSc2nc3ccncc3n2CC(=O)Nc2ccc(C)c(F)c2)cc1 | 1% | · | · | 11 | ·
COc1cc(C2c3c(-c4ccccc4O)n[nH]c3C(=O)N2CCO)ccc1OCc1ccccc1 (centres undefined) | 12% | · | · | -11 | ·
Cc1onc(-c2ccccc2Cl)c1C(=O)NCc1ccco1 | 45µM* | -7% | -19% | 30 | 6%
Cc1ccccc1Nc1nc(N)nc(CCl)n1 | ? | ? | -5% | -101* | 5.2µM*
CCCNC(=O)c1cc(C2CCCCN2S(=O)(=O)c2ccccc2)on1 (centres undefined) | · | · | · | 15 | ·
COc1cc(OC)c(NC(=O)C2CCN(S(=O)(=O)c3ccc4c(c3)CC(C)N4C(C)=O)CC2)cc1Cl (centres undefined) | -4% | 0% | -4% | -19 | 0%
CC(C)C[C@H](NC(=O)c1ccc(NCc2cnc[nH]2)cc1-c1cccc2ccccc12)C(=O)O | · | · | 7% | · | ·
COc1ccccc1CNC(=O)C/C(C)=N/NC(=O)Cc1ccccc1 | -28% | 14% | 2% | -7 | 80%
CC(C)C[C@H]1CN(CCCC[C@H]2CNC(=O)C(=O)N2CCc2ccc(O)cc2)C(=O)C(=O)N1CCC1CCCCC1 | · | · | · | -12 | ·
COc1ccc(-c2cc(=O)n(-c3nc4ccccc4[nH]3)[nH]2)cc1 | -7% | ? | ? | -90* | 47%
CCc1ccccc1-n1nnc(-c2nc(-c3ccccc3F)no2)c1C | 2% | · | · | 47 | ·
CCCCC(C)/C=C(C)/C=C(\C)C(=O)NC1=CC(O)(/C=C/C=C/C=C/C(=O)NC2=C(O)CCC2=O)C2OC2C1=O (centres undefined) | · | · | -8% | · | ·
CC[C@H]1OC(=O)[C@H](C)[C@@H](O[C@H]2C[C@@](C)(OC)[C@@H](O)[C@H](C)O2)C(C)[C@@H](O[C@@H]2O[C@H](C)C[C@H](N(C)C)[C@@H]2O)[C@](C)(OC)C[C@@H](C)C(=O)[C@H](C)[C@@H](O)[C@]1(C)O (some centres undefined) | · | 13µM* | -4% | · | 1.3µM*
CN1C[C@@H]2C(c3ccccc3)C3(c4cccnc4)CC2(C3)[C@H]1c1ccccc1 (some centres undefined) | ? | 12µM* | 6% | -21 | 12µM*
CSc1ccccc1NC(=O)NCCCl | -1% | 51% | -15% | -30 | -11%
Cc1nc2cnc(N(C)C)nc2n(CCc2ccccc2)c1=O | · | · | 1% | · | ·
SMILES | Sm TGR block | Pf growth 48h | Giardia FBPA inh | HCMV inh | Pf growth 96h
O=C(COC(=O)c1ccccc1)Nc1cc(Cl)ccc1Oc1ccccc1 | -2% | 13% | 1% | 2 | ?
O=C(NCc1cccs1)C1CCC(CNS(=O)(=O)c2ccc(Br)s2)CC1 (centres undefined) | ? | · | 1% | 44 | 7.4µM*
Cc1c(Br)c(O)c(Br)c(O)c1/C=N/n1c(-c2ccccc2)n[nH]c1=S | 35µM* | 11% | -14% | · | 9%
COc1cc(/C=C(\C#N)C(=O)c2ccc(O)c(O)c2)cc(I)c1O | ? | ? | ? | 11 | -9%
CCC(C)NC(=O)c1nn(Cc2ccccc2)c(=O)c2ccccc12 (centres undefined) | -10% | ? | 1% | -25 | ?
CCOc1ccc(S(=O)(=O)N2CCCC(C(=O)N3CCOCC3)C2)cc1C (centres undefined) | 6% | -7% | 6% | -20 | 26%
COc1ccc(C2C3=C(CC(C)(C)CC3=O)Oc3ncn(Cc4ccccc4)c(=N)c32)cc1 (centres undefined) | 8% | · | -3% | ? | 13µM*
CN1C(=O)C(C2(O)C(=O)N(Cc3ccccc3)c3cc(F)ccc32)c2ccccc21 (centres undefined) | · | · | · | -23 | ·
CCN(C(=O)N1CCOCC1)c1ccccc1C | 6% | 0% | 4% | 16 | 6.6µM*
CSCCCc1cn([C@@H](CO)C(=O)NCCCCCCCCCCC(=O)N2CCNCC2)nn1 | -14% | 15µM* | · | -25 | -77%
Cn1c(=O)c2c(ncn2CC(=O)OCC(=O)Nc2ccc(F)cc2F)n(C)c1=O | 4% | -11% | · | 0 | 19%
CCn1c(NCc2ccccn2)nc2c1c(=O)n(C)c(=O)n2C | -3% | 8% | 0% | -33 | -7%
COCCNc1cc(-c2ccccc2C)ncn1 | · | · | -17% | · | ·
O=C1NC2(CCCCC2)C(=O)N1/N=C/c1ccccc1Br | 1% | 3.3µM* | 3% | -27 | 23%
COc1cccc(CNC(=O)CCS(=O)(=O)c2ccc3c(c2)oc(=O)n3C)c1 | -2% | -25% | · | -30 | 27%
O=C(NCC1CCCO1)C(c1ccc(F)cc1)N(CCCN1CCOCC1)C(=O)c1ccc(-c2ccccc2)[nH]1 (centres undefined) | 2% | 13µM* | 0% | 2 | 9%
CC(C)(C)OC(=O)NCCCC[C@@H](C(=O)NCCCCCCCCCCC(=O)N1CCN(C(=O)OC(C)(C)C)CC1)n1cc(CCO)nn1 | -7% | 1.9µM* | · | -21 | 2.6µM*
COc1cccc(Nc2nc(-c3sc(NC(=O)c4ccccc4)nc3C)cs2)c1 | -1% | 5.2µM* | -3% | -61* | 4.1µM*
S=C(NCc1ccco1)Nc1cccc(Cl)c1Cl | 7.9µM* | 10% | 1% | -19 | 14%
CC(=O)N1CCN(S(=O)(=O)c2cccc(C(=O)Nc3nc4ccccc4[nH]3)c2)CC1 | 32% | ? | ? | 4 | 1.9µM*
CN(c1ccc(C(=O)Nc2ccc(S(=O)(=O)N3CCCC3)cc2)cc1)S(C)(=O)=O | -1% | -15% | -1% | -98* | ?
O=[N+]([O-])c1ccc(O)c(/C=N/NC(=S)Nc2ccc(Cl)cc2Cl)c1 | 8% | 2.1µM* | 17% | 0 | 0.83µM*
